# Screening data: PubChem BioAssay, National Center for Advancing Translational Sciences (NCATS)
# TDP1 block – blocks human tyrosyl-DNA phosphodiesterase 1 | recombinant TDP1, AlphaScreen DNA substrate cleavage | Potency, µM (doses to about 130 µM), for the others: at the top dose activity change, negative = inhibition, hits mostly inhibitors | 0.28% of 350,000 active; also: potency is read from the fitted curve at half-maximal effect; nearly all actives have a fitted effect of over 40% in size
# Target sequence (Q9NUW8 whole entry, looked up): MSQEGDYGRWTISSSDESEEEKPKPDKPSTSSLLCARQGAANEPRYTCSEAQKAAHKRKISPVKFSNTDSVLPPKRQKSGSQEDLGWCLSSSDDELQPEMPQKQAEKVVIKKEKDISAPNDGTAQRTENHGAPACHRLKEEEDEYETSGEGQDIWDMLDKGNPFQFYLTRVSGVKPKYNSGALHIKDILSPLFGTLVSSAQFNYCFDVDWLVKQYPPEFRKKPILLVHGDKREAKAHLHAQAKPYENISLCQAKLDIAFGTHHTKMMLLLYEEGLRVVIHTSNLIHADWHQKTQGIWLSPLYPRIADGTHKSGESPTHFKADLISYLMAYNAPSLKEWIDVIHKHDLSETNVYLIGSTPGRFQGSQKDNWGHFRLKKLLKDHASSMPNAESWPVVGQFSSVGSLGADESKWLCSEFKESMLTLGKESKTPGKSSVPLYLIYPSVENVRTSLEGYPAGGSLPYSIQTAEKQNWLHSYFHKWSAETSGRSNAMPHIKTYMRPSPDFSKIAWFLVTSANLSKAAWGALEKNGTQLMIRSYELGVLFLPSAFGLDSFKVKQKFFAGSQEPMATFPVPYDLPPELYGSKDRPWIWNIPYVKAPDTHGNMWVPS
#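 Compounds were preincubated with Tdp1 (1 nM final) for 15 min at room temperature before substrate (15 nM final) started a 5 min reaction; beads (10 ug/ml final) were then added for 10 min before AlphaScreen detection.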
# DT40 TDP1 CPT – growth inhibition of DT40 Tdp1-/-;hTDP1 cells with camptothecin (screen for TDP1 inhibitors); chicken DT40 Tdp1-/-;hTDP1 cells + 20 nM CPT, ATP luminescence, 48 h; Potency, µM (doses to about 46.2 µM), for inactives: at the highest dose activity change, negative = growth inhibition, usual class: inhibitors; 12% of 420,000 active; AID 686979; also: potency is read from the fitted curve at half-maximal effect; nearly all actives have a fitted effect of over 55% in size
#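 Cell growth measured by CellTiter-Glo luminescence after a minimum 48 h, 37 C compound exposure with 20 nM CPT in Tdp1-knockout DT40 cells stably expressing hTDP1, seeded 400/well; qHTS titration format.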
# Giardia killer – kills Giardia lamblia | Giardia lamblia trophozoite viability | activity change, % at 7.66 µM, hits read low | 0.15% of 340,000 active | AID 540267; in the data active = activity change below about -80%; inconclusive = between about -30% and that limit;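 also: parasites exposed to compound for two days anaerobically before the ATP read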
#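 Luminescent ATP signal served as the viability read-out, measured 15-30 min after adding ATP detection reagent to trophozoites that had been incubated with compounds for 48 hrs at 37 deg C anaerobically at 100 cells/well.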
# IL1B secr inh – blocks inflammasome-driven IL-1 beta release | THP-1 LPS/ATP IL-1B secretion, AlphaLISA, 16 h; hits give low values | activity change, % at 57.5 µM | 4.7% of 360,000 active; in the data active = activity change below about -50%; inconclusive = mostly about -30% to -49%
#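 Secreted IL-1B measured by AlphaLISA bead assay after 16 h compound exposure of THP-1 cells; compounds (final up to 57.5 uM) added 1 h before LPS (250 ng/mL) and ATP (1.25 mM) stimulation; lower signal means less secretion.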
# DT40 TDP1 no CPT – qHTS for Inhibitors of human tyrosyl-DNA phosphodiesterase 1 (TDP1): qHTS in cells in absence of CPT; DT40 Tdp1-/- hTDP1 cells, no CPT, ATP luminescence, 48 h; Potency, µM (top dose mostly 46.2 µM), inactives show at the top dose activity change, negative = growth inhibition, most hits filed as inhibitors; 15% of 420,000 active; AID 686978, 2013; also: potency is read from the fitted curve at half-maximal effect; nearly all actives have a fitted effect of over 55% in size
#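 Luminescent ATP content (CellTiter-Glo) served as the growth readout. Knockout chicken DT40 cells expressing human TDP1 were exposed to compounds without camptothecin for a minimum 48 hr at 37 °C.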
# ELG1 DNA repair – blocks ELG1-dependent DNA repair in HEK293T cells; HEK293T ELG1-luciferase reporter, luminescence, 16 h; DNA damage induced by 5-fluorouridine; Potency, µM (series often up to 46.1 µM), for inactives: at the highest dose activity change, negative = inhibition, usual class: inhibitors; 2.3% of 330,000 active; AID 504467; also: potency is read from the fitted curve at half-maximal effect; nearly all actives have a fitted effect of over 55% in size
#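 In this reporter screen, reduction of luminescence relative to DMSO vehicle indicated activity. Compounds and 5-fluorouridine were added together to 2,000 cells per well, incubated for 16 hr at 37 °C, then developed with ONE-Glo.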
# Active calls of the source: *; ? = inconclusive; / = no result shown; ! = a repeat was not active; [ ] = remark or other dose. A selection: hits, their analogues and other compounds. The true share with any hit is near 19%. Unless noted, calls follow the shape of the dose curve; as a rule, active = well fitted curve in the direction sought with a large enough effect; inconclusive = small, poorly fitted or top-dose-only effect, or another doubt; inactive = no such curve, though single readings can be large; an effect the other way counts as inactive or inconclusive. % is scaled to controls: 0 for no effect and ±100 for the full control effect.
SMILES,TDP1 block,DT40 TDP1 CPT,Giardia killer,IL1B secr inh,DT40 TDP1 no CPT,ELG1 DNA repair
CN1/C(=C\C(=O)COC(=O)c2ccc([N+](=O)[O-])o2)C(C)(C)c2ccccc21,9%,-11%,-8,8,-15%,1%
Cn1c(=O)n(CCCc2ccccc2)c(=O)c2c1nc1n2CCN1c1ccccc1,4%,7.3µM*,/,/,6.5µM*,/
COc1ccc(CN2C(=O)CCC2(C)c2nnnn2-c2c(C)cccc2C)cc1OC (stereo not given),/,16µM*,/,0,18µM*,/
Cc1ccccc1Cn1c(C)c(C(=O)N(C)Cc2ccc(F)cc2)sc1=O,/,?,/,-19,18µM*,/
O=C(COc1ccc2c(-c3ccccc3)cc(=O)oc2c1)NC1CCS(=O)(=O)C1 (stereo not given),0%,?,-7,-3,?,-18%
CN(C)S(=O)(=O)c1ccc(Nc2nc(C3CC3)nc3c2nnn3Cc2ccccc2Cl)cc1,2%,9.2µM*,7,-10,8.2µM*,?
CC(C)Oc1ccc(OCCSc2nc3ccccc3n2CC(=O)O)cc1,/,-5%,-26,2,-13%,-14%
COc1cccc(C2CC(c3cccs3)=NN2C(=O)CSc2nc3ccccc3o2)c1OC (stereo not given),0%,26µM*,-6,-5,23µM*,?
CC(=O)N1c2ccc(S(=O)(=O)N3CCC(C(=O)Nc4cc(C)cc(C)c4)CC3)cc2CC1C (stereo not given),3%,?,-3,0,?,1%
CC(C)=CCN1CCC(n2nccc2NC(=O)c2ccccc2Cl)CC1,1%,-26%,-17,?,21µM*,18%
CC(C)(C)OC(=O)N1CCC(c2c(C(=O)NCc3ccco3)cnn2-c2ccc(F)cc2F)CC1,1%,23µM*,/,/,?,/
CN[C@@H]1[C@@H](O)[C@@H](O[C@@H]2[C@@H](O)[C@H](OC3OC(CN)=CCC3N)[C@@H](N)C[C@H]2N)OC[C@]1(C)O (stereo not given in full),/,-12%[21.1 µM],/,/,-10%[21.1 µM],/
CCCC12CN3CC(CCC)(CN(C1)C3c1ccc(OC(C)C)cc1)C2=O (stereo not given),/,?,/,/,16µM*,/
O=C(NC(c1ccc(Cl)cc1)c1cnccn1)C1CCN(Cc2cccc(C(F)(F)F)c2)CC1 (stereo not given),/,12µM*,/,/,8.2µM*,/
CSc1cc2c(s1)c1cnn(Cc3cccc(O)c3)c(=O)c1n2C,1%,/,/,/,/,/
Cn1c(CNC(=O)CNS(=O)(=O)c2ccc(F)cc2F)cc(=O)n(C)c1=O,2%,-9%,-10,-4,26%,22%
Cc1nnc(C)c2c(C)n(Cc3ccc4c(c3)OCO4)c(C)c12,5%,13µM*,-4,-13,16µM*,-10%
CCOC(=O)c1[nH]cc(-c2ccccc2)c1N1CCOCC1,8%,16µM*,-12,-15,29µM*,?
CC(C)(C)OC(=O)C[C@H]1C/C=C\C[C@H](CC(=O)N[C@H](CO)Cc2ccccc2)C(=O)N[C@H](Cc2ccccc2)COC1=O,1%,23µM*,-4,-58*,23µM*,?
Cc1ccccc1NC(=O)CNC(=O)c1ccc(C(F)(F)F)cc1,3%,0%,-6,23,-3%,?
COc1ccc(CCCNC(=O)C2Cc3c(-c4ccccc4)ccnc3O2)cc1 (stereo not given),/,6.5µM*,/,-22,5.8µM*,/
O=C(NCC1(N2CCOCC2)CCCC1)c1cnn(-c2ncc3c(n2)-c2ccccc2CC3)c1C1CC1,/,9%[9.04 µM],/,/,-1%,/
CCOC(=O)c1c(CNc2ccncc2)n(C)c2cc(Br)c(O)cc12,2%,?,?,-4,?,-2%
O=C1[C@H]2[C@@H](c3ccc(Cl)cc3)N3C(=O)N(c4cccc(F)c4)C(=O)[C@@]3(Cc3ccc(Cl)cc3)[C@H]2C(=O)N1C1CCCCC1,/,?,-11,4,16µM*,27%
Cc1cc(Br)cn2c(Cc3ccccc3)c(-c3ccc(Cl)cc3)nc12,/,-2%,/,69,-20%,/
SMILES,TDP1 block,DT40 TDP1 CPT,Giardia killer,IL1B secr inh,DT40 TDP1 no CPT,ELG1 DNA repair
CCOC(=O)C1CCN(C(c2cccnc2)c2c(NC(=O)c3ccco3)sc(C)c2C)CC1 (stereo not given),10%,1.6µM*,0,-29,1.8µM*,15µM*
Cc1ccc(CNCC(O)(c2ccccc2)c2ccccc2)cc1,/,?,8,-11,21µM*,-22%
CC1=NN(c2nc3ccccc3[nH]2)C(=O)/C1=C/N(C)C,8%,4.6µM*,?,16,?,22%
CCCCNC(=O)C(CC)Sc1nc2ccccc2c(=O)n1CCc1ccc(OC)c(OC)c1 (stereo not given),-1%,8.2µM*,/,/,8.2µM*,/
CSc1c(C#N)sc(=S)n1-c1ccc(C)cc1,3%,7%,4,-5,-29%,15%
CCCCSCCCNC(=O)Nc1ccc(C)c(C)c1,5%,-7%,-7,-28,-11%,-13%
Cc1cc(C)n2nc(SCC(=O)c3cc(C)n(-c4cc(C)on4)c3C)nc2n1,5%,10µM*,-2,-5,10µM*,?
CCOC(=O)C[n+]1c(C)csc1C,-4%,0%,13,0,2%,-9%
Cc1ccc(NC(=O)c2cccc(Cl)c2)nc1,1%,-25%,-8,-7,-26%,?
CC1=CC(C)C2COC(c3ccc[n+](C)c3)C1C2C (stereo not given),6%,8.2µM*,0,0,8.2µM*,-3%
O=C(c1ccccc1Sc1ccc([N+](=O)[O-])cc1Cl)N1CCOCC1,0%,?,-2,-72*,?,-3%
C=CCOCC1CN2C(CCC(C)C2c2ccc(Br)cc2)C(=O)O1 (stereo not given),7%[21 µM],/,/,/,/,/
CCCCOCCCNC(=O)C[C@@H]1C[C@@]2(C(=O)OCC)CCC=C2N(Cc2ccc(Cl)cc2Cl)C1=O,/,21µM*,/,-89*,15µM*,/
CCN(CC)C(=O)c1ccc(S(=O)(=O)Cc2ccc(C)cc2)c([N+](=O)[O-])c1,/,?,31,-68*,?,-5%
COc1ccc(N(C)C(=O)NCc2noc3ccc(C)cc23)c(OC)c1,3%,?,/,/,?,/
COc1ccccc1NC(=O)/C(N=Nc1ccc(C)c(S(=O)(=O)Nc2ccccc2Cl)c1)=C(\C)O,7%,18µM*,9,8,18µM*,?
N#CC(CC(=O)c1ccc(Cl)cc1)c1ccccc1 (stereo not given),/,-11%,-1,-30,-14%,/
COc1ccccc1CCCNC(=O)C1CCC(=O)N(CCc2cccc(F)c2)C1 (stereo not given),4%,?,25,11,18µM*,4%
COC(=O)c1ccc2[nH]c3cccc(/C(=C/c4ccccc4)c4ccccc4)c3c2c1,/,?,-21,-58*,?,15%
